{"source": "paper PMC5540273", "about": "(PLoS ONE, 2017);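 also: KINOMEscan kinase panel screen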", "data": [{"tested_on": "GAK", "conditions": "concentration: 1 μM, replicates: in singlicate; n = 1", "units": {"%Inh": "%"}, "values": [{"molecule": "Cc1ccc(NC(=O)Nc2cc(C(C)(C)C)nn2-c2ccccc2)cc1", "note": "[GSK1014915]", "%Inh": 11}, {"molecule": "CC1=C(C(=O)Nc2cc3cn[nH]c3cc2F)C(c2ccc(C(F)(F)F)cc2)CC(=O)N1", "note": "(stereo not shown) [GSK429286]", "%Inh": 0}, {"molecule": "Nc1nc(-c2nccs2)c(-c2ccnc3ccccc23)s1", "note": "[GW693542]", "%Inh": 45}, {"molecule": "COc1ccc(C2=C(Nc3cccc(C(=O)O)c3)C(=O)NC2=O)cc1", "note": "[SB-390765]", "%Inh": 8}, {"molecule": "O=C(O)COc1ncnc2cc(-c3ccc4[nH]ncc4c3)sc12", "%Inh": 4}, {"molecule": "Cc1cccc(-c2nc(Nc3cccc(C(N)=O)c3)c3ccccc3n2)n1", "note": "[GW876019]", "%Inh": 0}, {"molecule": "CC(C)(C)c1ccc(C(=O)Nc2cn3cc(-c4cccnc4)ccc3n2)cc1", "%Inh": 18}, {"molecule": "COc1ccccc1CNC(=O)c1cc(C(=O)c2ccccc2C)c[nH]1", "note": "[GSK364507]", "%Inh": 15}]}, {"tested_on": "T1, GCN2(Kin.Dom.2,S808G)", "T1 construct": "gene EIF2AK4", "conditions": "concentration: 1 μM, replicates: in singlicate; n = 1", "units": {"%Inh": "%"}, "values": [{"molecule": "Cn1cncc1-c1ccc2ncnc(Nc3ccc(OCc4ccccc4)cc3)c2c1", "note": "[GW320571]", "%Inh": 0}, {"molecule": "Cc1cc(-c2ccc3c(c2)CC[C@@H](N[C@@H](C)c2ccccc2)C3)cnc1N.Cl", "note": "[GW412617]", "%Inh": 26}, {"molecule": "Fc1cccc(COc2nnc(-c3ccc4c(c3)CCO4)o2)c1", "%Inh": 5}, {"molecule": "O=C(Nc1n[nH]c2cc(-c3cccc(F)c3F)ccc12)C1CC1", "note": "[SB-733894]", "%Inh": 0}, {"molecule": "COc1cc(Nc2nccc(N3CCC(NC(=O)Nc4cc(C)ccc4C)C3)n2)cc(OC)c1OC", "note": "(stereo not shown) [GSK1379762]", "%Inh": 3}, {"molecule": "CC(C)(C)c1ccc(C(=O)Nc2cn3cc(Cl)ccc3n2)cc1", "%Inh": 36}, {"molecule": "COc1ccc2nc(-c3cccc(C)n3)nc(Nc3ccncc3)c2c1", "note": "[GSK204919]", "%Inh": 0}, {"molecule": "Cc1c(O)cccc1Nc1ccnc2ccc(C(F)(F)F)cc12.Cl", "note": "[GW466413]", "%Inh": 9}, {"molecule": "Cc1ccc(-c2cc(-c3c[nH]nc3-c3ccccn3)ccn2)cc1", "note": "[GW684088]", "%Inh": 0}, {"molecule": "O=S(=O)(c1ccc(-c2ccnc3[nH]ccc23)cc1)N1CCCC1", "note": "[GSK846226]", "%Inh": 0}, {"molecule": "Cn1ccc2ncnc(Oc3cccc(C(=O)Nc4ccccc4)c3)c21", "%Inh": 14}, {"molecule": "CCCc1ccc(S(=O)(=O)NC2CCN(c3ccnc(Nc4ccc(F)cc4)n3)C2)cc1", "note": "(stereo not shown) [GSK1379715]", "%Inh": 0}, {"molecule": "O=C1NC(=O)C(N2CCc3ccccc32)=C1c1ccccc1Cl", "note": "[SB-373598]", "%Inh": 4}, {"molecule": "COC(=O)c1c(-c2ccccc2)c2cc(OC)ccc2c(=O)n1Cc1ccccc1", "%Inh": 2}, {"molecule": "COc1cccc(-c2cc(-c3c[nH]nc3-c3ccccn3)ccn2)c1", "note": "[GW680338]", "%Inh": 7}, {"molecule": "COc1cc2ncnc(Nc3ccc4nc(-c5ccccc5)[nH]c4c3)c2cc1OC.Cl", "note": "[GW282450]", "%Inh": 0}, {"molecule": "COC(=O)c1c(-c2ccccc2)c2cc(C(=O)O)ccc2c(=O)n1Cc1ccccc1", "%Inh": 10}, {"molecule": "Cc1cccc(-c2nc(Nc3ccncc3)c3ccccc3n2)n1", "note": "[GW855857]", "%Inh": 0}, {"molecule": "Cc1cccc(-c2nc(-c3ccc(S(C)(=O)=O)cc3)sc2-c2ccnc(NCCc3ccccc3)c2)c1", "%Inh": 16}, {"molecule": "CN(C)CCN(C)C(=O)c1cc(-c2ccncc2)c(-c2ccc(Cl)c(O)c2)o1.Cl.Cl", "note": "[SB-710397]", "%Inh": 0}, {"molecule": "Cc1nnc(-c2ccc3occ(-c4ccc(S(C)=O)cc4)c3c2)[nH]1", "note": "(stereo not shown)", "%Inh": 0}, {"molecule": "COc1cc2nccc(Nc3ccc(NC(=O)c4ccc(C)cc4)c(O)c3)c2cc1OC.Cl", "note": "[GW440132]", "%Inh": 0}, {"molecule": "Cc1cccc(-c2cc(Nc3ccncc3)c3ccccc3n2)n1", "note": "[GSK223675]", "%Inh": 0}, {"molecule": "Cn1ccc2ncnc(Oc3ccc(Nc4nc5ccccc5[nH]4)cc3)c21", "%Inh": 0}, {"molecule": "Cc1cc(NCC(c2ccccc2)c2ccccc2)nc(NCc2ccc(C(F)(F)F)cc2)n1", "note": "[GW497681]", "%Inh": 0}, {"molecule": "Cc1cccc(-c2nc(C)cc(Nc3ccncc3)n2)n1", "note": "[GSK257997]", "%Inh": 0}, {"molecule": "Cl.c1ccc(-c2n[nH]cc2-c2ccnc(-c3ccc(CN4CCOCC4)cc3)c2)nc1", "note": "[GW776245]", "%Inh": 0}, {"molecule": "Cc1ccc(NC(=O)Nc2cc(C(C)(C)C)nn2-c2ccccc2)cc1", "note": "[GSK1014915]", "%Inh": 9}, {"molecule": "CC1=C(C(=O)Nc2cc3cn[nH]c3cc2F)C(c2ccc(C(F)(F)F)cc2)CC(=O)N1", "note": "(stereo not shown) [GSK429286]", "%Inh": 14}, {"molecule": "Nc1nc(-c2nccs2)c(-c2ccnc3ccccc23)s1", "note": "[GW693542]", "%Inh": 17}, {"molecule": "COc1ccc(C2=C(Nc3cccc(C(=O)O)c3)C(=O)NC2=O)cc1", "note": "[SB-390765]", "%Inh": 0}, {"molecule": "O=C(O)COc1ncnc2cc(-c3ccc4[nH]ncc4c3)sc12", "%Inh": 0}, {"molecule": "Cc1cccc(-c2nc(Nc3cccc(C(N)=O)c3)c3ccccc3n2)n1", "note": "[GW876019]", "%Inh": 0}, {"molecule": "CC(C)(C)c1ccc(C(=O)Nc2cn3cc(-c4cccnc4)ccc3n2)cc1", "%Inh": 21}, {"molecule": "COc1ccccc1CNC(=O)c1cc(C(=O)c2ccccc2C)c[nH]1", "note": "[GSK364507]", "%Inh": 9}]}]}
